Gal4-VP16 FLuc: inhibits Gal4-VP16 luciferase reporter, ROR gamma counter-screen. Drosophila S2 Gal4-VP16 UAS-luciferase, luminescence, 20 h. 310,000 compounds, 3.5% hits. Potency, µM (highest dose often 53.6 µM), without a hit: top-dose activity, negative = inhibition, usual class: inhibitors;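 note: Gal4-VP16 expression switched on by copper sulfate through the metallothionein promoter; % is set by controls: 0 for no effect and ±100 for the full control effect; nearly all actives have a fitted effect of over 50% in size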
RORg inh: blocks mouse ROR gamma transcriptional activity; Potency, µM (doses to about 53.6 µM), for inactives: at the highest dose activity change, negative = inhibition, usual class: inhibitors; AID 2551; Drosophila S2 Gal4-RORgamma UAS-luciferase reporter, 20 h; 310,000 compounds, 5.4% hits; note: % is set by controls: 0 for no effect and ±100 for the full control effect; nearly all actives have a fitted effect of over 60% in size
Target sequence (P51450 whole entry, looked up, the tested form may be a part): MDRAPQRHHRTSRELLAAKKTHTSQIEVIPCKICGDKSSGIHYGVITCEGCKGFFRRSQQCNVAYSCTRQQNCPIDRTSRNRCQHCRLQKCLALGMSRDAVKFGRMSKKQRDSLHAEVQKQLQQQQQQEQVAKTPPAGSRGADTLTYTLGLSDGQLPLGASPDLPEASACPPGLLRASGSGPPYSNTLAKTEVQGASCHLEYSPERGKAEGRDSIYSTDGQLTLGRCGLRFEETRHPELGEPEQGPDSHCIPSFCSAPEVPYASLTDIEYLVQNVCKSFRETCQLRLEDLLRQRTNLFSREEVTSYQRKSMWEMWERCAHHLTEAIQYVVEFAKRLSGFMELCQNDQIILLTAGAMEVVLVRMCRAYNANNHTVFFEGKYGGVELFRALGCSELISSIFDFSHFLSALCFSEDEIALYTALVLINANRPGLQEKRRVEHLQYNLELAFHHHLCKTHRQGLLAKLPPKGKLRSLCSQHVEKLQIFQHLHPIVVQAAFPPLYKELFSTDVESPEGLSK
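ROR gamma transcriptional activity was tracked as Gal4-UAS luciferase output in stably transfected Drosophila Schneider cells, with compound added 1 hr before 700 uM copper sulfate induction and a 20 hr ambient-temperature incubation.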
TGFb inhibitor: TGF-b pathway inhibition | HepG2 CAGA-GFP TGF-b/SMAD3 reporter, GFP fluorescence, 18 h; TGF-beta stimulated, 500 pg/mL final | Potency, µM (doses to about 46.1 µM), for the others: at the top dose activity, negative = inhibition, actives largely listed as inhibitors | 410,000 compounds, 1.2% hits; note: % is set by controls: 0 for no effect and ±100 for the full control effect; nearly all actives have a fitted effect of over 65% in size
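Read-out: total well GFP (ex488/em500-530) summed from mean per-cell fluorescence. Cells: HEPG2 CAGA-GFP, 1% FBS DMEM, 18 h at 37 degrees C with 500 pg/mL final TGF-beta. Unstimulated wells served as the full-inhibition control; stimulated DMSO wells = 0%.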
S2 tox: cell viability loss in ATXN counter-screen; S2 cells (HEK-293 line with an ATXN2-luciferase reporter) viability, CellTiter-Fluor protease fluorescence, 24 h; Potency, µM (doses to about 56.7 µM), most hits filed as cytotoxic; 400,000 compounds, 0.49% hits; note: nearly all actives have a fitted effect of over 40% in size
ATXN2 expr inh: ATXN2 expression inhibition; Potency, µM (titrated, usually from 57 µM), for the others: at the highest dose activity change, negative = inhibition, usual class: inhibitors; 360,000 compounds, 0.72% hits; AID 1745845; HEK-293 ATXN2-luciferase reporter, luminescence, 24 h; note: % is set by controls: 0 for no effect and ±100 for the full control effect; nearly all actives have a fitted effect of over 55% in size
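qHTS (up to 57 uM final) was run with 24 h compound exposure of reporter cells at 37 °C. Each well was multiplexed: SteadyGlo luminescence measured ATXN2-luciferase expression after a fluorogenic Gly-Phe-AFC viability readout (25 uM final).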
HepG2 viability: counter-screen for TGF-b inhibitors: cytotoxicity in HepG2 cells. HepG2 CAGA-GFP viability, ATP luminescence, 18 h. Potency, µM (top dose mostly 46.1 µM), inactives show at the top dose activity change, negative = cytotoxicity, actives largely listed as cytotoxic. 410,000 compounds, 0.76% hits. AID 588856
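HepG2 CAGA-GFP cells (1000/well, DMEM with 1% FBS) received compound, then TGF-beta at 500 pg/mL final, and were incubated 18 hours at 37 degrees C. Viability was read by CellTiter-Glo luminescence. Media-only wells were set as complete cell-killing and DMSO as no toxicity.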
* hit, by the source's call; i = inactive; ? = inconclusive; nt = no result shown; [ ] = dose if it differs, or a comment. Rows were chosen to be rich in hits. Some 6.1% of all compounds tested hit in one or more screens of this group. Calls come from the whole dose curve; as a rule, active = well fitted curve in the direction sought with a large enough effect; inconclusive = small, poorly fitted or top-dose-only effect, or another doubt; inactive = no such curve, though single readings can be large; an effect the other way counts as inactive or inconclusive. Potency is the fitted concentration of half-maximal effect.

SMILES	Gal4-VP16 FLuc	RORg inh	TGFb inhibitor	S2 tox	ATXN2 expr inh	HepG2 viability
Cc1c(C(=O)N2CCN(C(C)C)CC2)sc2ncnc(NCc3ccco3)c12	nt	nt	nt	i	nt	nt
Cc1cnc(-c2cc(N3CCN(C(=O)CCS(C)(=O)=O)CC3)ncc2Cl)c(C)c1	nt	nt	nt	nt	5.7%	nt
Cc1ccc(CNC(=O)Cc2coc3cc(C)cc(C)c23)cc1	nt	nt	-11.4%	i	-0.7%	-11.7%
COc1ccc2oc(=O)c(C(=O)Nc3ccccc3-c3ccccc3)cc2c1	8.3%	14.1%	81.6%	i	-10.1%	7.9%
CC[C@@]1(O)C(=O)OCc2c1cc1n(c2=O)Cc2cc3c([N+](=O)[O-])cccc3nc2-1	0.631µM*	?	nt	nt	nt	nt
COc1ccccc1CNc1ncnc2sc(C(=O)N3CCN(C)CC3)c(C)c12	nt	nt	nt	i	nt	nt
N=c1c2c(ncn1Cc1ccco1)Oc1cc(O)ccc1C2c1ccccc1 (centres undefined)	?	-4.2%	5.8%	i	-31.8%	-17.6%
CC(C)c1nnc(NC(=O)c2ccc3c(c2)OCO3)s1	?	6.31µM*	-8.2%	i	?	-4.8%
CCN(CC)CCNCC(O)(c1ccc(Cl)cc1)c1ccc(Cl)cc1	2.7%	-27.6%	?	i	0.6%	-51.5%
COc1cc(OC)c(OC)cc1/C=C/c1ccc2ccccc2n1	nt	nt	1.0%	nt	nt	-16.4%
CCOC(=O)Cc1ccc(NC(=O)N2CC(CC)Oc3ccccc32)cc1 (centres undefined)	nt	nt	1.2%	nt	nt	3.3%
CCOc1cccc(C(=O)Nc2cccc(C(C)=O)c2)c1	8.6%	2.8%	-2.4%	i	9.6%	-17.2%
FC(F)(F)c1ccccc1/C=N/n1c(COc2ccccc2)n[nH]c1=S	10µM*	5.62µM*	?	i	0.1%	-27.0%
Oc1ccc(/C=N/N2CCN(C3c4ccccc4-c4ccccc43)CC2)cc1	18.3%	-0.9%	12.6µM*	i	9.4%	17.8µM*
O=C(Cn1c(=O)n(CCc2ccccc2)c(=O)c2c3c(sc21)CCCC3)Nc1ccc(F)c(F)c1	nt	nt	-0.3%	i	11.3%	6.9%
COCCCNC(=O)c1cc(-c2cccnc2)nc2ccc(S(=O)(=O)N3CCC(C)CC3)cc12	nt	nt	0.0%	nt	nt	-9.6%
CCOC(=O)c1c(NC(=O)C2=C(C)NC(=S)NC2c2ccc(F)cc2F)sc(C)c1C (centres undefined)	6.31µM*	2.82µM*	?	?	-13.6%	-25.7%
CC1S/C(=N/N=C/c2cccs2)NC1=O (centres undefined)	7.08µM*	2.24µM*	-16.5%	i	35.6%	-1.4%
O=c1c(-c2ccc(F)cc2)nc2cnc(N3CCNCC3)nc2n1C1CC1	-4.9%	-16.8%	nt	nt	nt	nt
O=C(Nc1ccccc1O)c1c(O)c2c([nH]c1=O)CCCC2	?	-36.4%	12.6µM*	?	86.9%	-57.5%
CCOc1ccc(NC(=O)Cn2nc3c(cc2=O)CC(C)CC3)cc1 (centres undefined)	nt	nt	-14.1%	nt	nt	-7.9%
COc1ccc(-n2c(-c3ccccc3)c[n+]3c2CCC3)cc1	?	?	4.6%	?	?	-2.3%
COc1ccc(OC)c(C(=O)CSc2ncc3c(n2)-c2ccccc2N(Cc2ccccc2C)S3(=O)=O)c1	nt	nt	4.4%	i	7.3%	-1.1%
N#Cc1ccc(/C=C/C(=O)c2ccco2)cc1	?	?	?	?	-10.8%	-63.4%
CN(N)C(=S)Nc1ccc(F)cc1	4.4%	-3.0%	-5.7%	i	-7.9%	-1.3%
SMILES	Gal4-VP16 FLuc	RORg inh	TGFb inhibitor	S2 tox	ATXN2 expr inh	HepG2 viability
CCN(CC)c1ccc(C(=O)O)cc1	4.9%	-1.6%	-3.5%	i	nt	0.4%
Cc1ccc(-n2sc3cc(F)ccc3c2=O)c(C)c1	nt	nt	?	22.4µM*	?	11.2µM*
COc1cc(SC)ccc1C(=O)Nc1ccc(OCC(=O)N2CCOCC2)cc1	11.2µM*	10µM*	-1.6%	i	-22.6%	-12.2%
COc1ccc(C(=O)OCC(=O)NC(=O)NC2CCCC2)cc1[N+](=O)[O-]	nt	nt	3.5%	i	0.6%	-0.7%
CCOC(=O)c1ccc(NC(=O)c2ccc(NC(=O)c3ccccc3)cc2)cc1	11.3%	3.7%	1.0%	i	?	-3.3%
C/C(=N\NC(=O)c1ccncc1)c1cccc(NC(=O)c2ccc(C(C)(C)C)cc2)c1	3.98µM*	4.47µM*	-4.5%	?	?	-1.3%
CC(=O)Nc1c(C)nn(-c2ccccc2)c1N1CCC(C(=O)NCc2cccc(F)c2)CC1	nt	nt	-0.6%	nt	nt	2.5%
CCOc1ccc(C2C(C#N)=C(N)SC(N)=C2C#N)cc1OCC	7.94µM*	-28.3%	101.1%	i	-2.0%	-13.6%
Cc1c(Cl)cccc1NC(=O)c1ccco1	?	-13.7%[1.91 µM]	-1.3%	i	10.1%	1.9%
OCc1cnc(SCc2ccccc2F)n1Cc1ccc(F)cc1	nt	nt	12.8%	i	-0.3%	-3.7%
Oc1ccccc1-c1cc(C(F)(F)C(F)F)nc(-c2ccccc2)n1	-6.0%	-34.9%	-3.6%	i	-8.0%	-3.6%
CC(C)COn1c(=S)[nH]c2ccccc2c1=O	10µM*	2.24µM*	-7.8%	i	-16.0%	-15.9%
CCOC1CC(C)(C)NC(=S)N1 (centres undefined)	-2.7%	-20.8%	3.7%	i	6.6%	16.0%
CC(C)C(=O)NC(c1ccco1)c1ccc2cccnc2c1O (centres undefined)	5.01µM*	2.82µM*	-23.0%	?	?	-18.4%
Cc1ccc2oc(-c3ccccc3)c(O)c(=O)c2c1	14.1µM*	6.31µM*	nt	nt	nt	nt
Cc1cnn(CCC(=O)NNC(=S)Nc2ccc(F)cc2)c1	2.82µM*	0.447µM*	-1.0%	i	-11.2%	-16.2%
CCC(=O)Oc1ccc(C/C(=N\O)c2ccc(O)cc2O)o1	?	2.24µM*	-4.3%	i	-8.6%	-32.2%
Cc1cc(C)n(CC(=O)N/N=C/c2cc([N+](=O)[O-])ccc2O)n1	2.82µM*	2.82µM*	-11.2%	i	?	0.9%
CCOCCCn1c(SCC(=O)OCC)nc2c(sc3ccccc32)c1=O	nt	nt	-10.5%	i	6.3%	-18.6%

Compound activity deposited in PubChem BioAssay by National Center for Advancing Translational Sciences (NCATS).
